Source: PubChem BioAssay (Tox21)
Records with an inconclusive call do not appear. Entries that show only a call come without a potency. Active and inactive are the calls of the source. Unless noted, calls come from the whole dose curve; as a rule, active = well fitted curve in the direction sought with a large enough effect in the repeat runs; inconclusive = weak or mixed curves; inactive = no such curve, though single readings can be large; an effect the other way counts as inactive or inconclusive.

Key:
[1] = qHTS assay to identify small molecule antagonists of the thyroid receptor (TR) signaling pathway (AID 743065); note: series mostly up to about 70 µM; nearly all actives have a fitted effect of over 55% in size
Summary of the method: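 GH3.TRE-Luc rat pituitary cells carrying two TR response elements driving luciferase were plated for 4 h, given compound plus 1 nM T3 (final), and incubated 23.5 h at 37 C. ONE-Glo luminescence measured reporter inhibition; CellTiter-Fluor fluorescence tracked cytotoxicity.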

[2] = tested on: thyroid hormone receptor (rat, GH3 cells); assay: qHTS assay to identify small molecule agonists of the thyroid receptor (TR) signaling pathway (AID 743066; calls by dose curve)
[3] = target: Estrogen receptor (Homo sapiens) (UniProt P03372); assay: qHTS assay to identify small molecule antagonists of the estrogen receptor alpha (ER-alpha) signaling pathway (AID 743069; active = well fitted curve in the direction sought with a large enough effect in the signal ratio in the repeat runs, not every such curve was filed as active; the % refers to the signal ratio)
Summary of the method: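 HEK293 cells stably carrying an ER-alpha-UAS-bla beta-lactamase reporter were pre-cultured overnight in 2% charcoal-stripped FBS medium. Test compounds in DMSO were added together with 17beta-estradiol for 18 hr at 37C. Read-out was fluorescence after 2 hr with LiveBLAzer B/G FRET substrate at room temperature.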

[4] = qHTS assay to identify small molecule antagonists of the estrogen receptor alpha (ER-alpha) signaling pathway - cell viability counter screen (AID 743074; calls by dose curve; note: nearly all actives have a fitted effect of over 45% in size)
[5] = target: Estrogen receptor (Homo sapiens) (UniProt P03372); assay: qHTS assay to identify small molecule agonists of the estrogen receptor alpha (ER-alpha) signaling pathway (AID 743075; calls by dose curve)
[6] = target: Estrogen receptor (Homo sapiens) (UniProt P03372); assay: qHTS assay to identify small molecule agonists of the estrogen receptor alpha (ER-alpha) signaling pathway using the BG1 cell line (AID 743079); note: nearly all actives have a fitted effect of over 20% in size; note: potency is the fitted concentration of half-maximal effect
[7] = qHTS assay to identify small molecule antagonists of the estrogen receptor alpha (ER-alpha) signaling pathway using the BG1 cell line (AID 743080; calls by dose curve;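 note: BG1 cells stimulated with 17beta-estradiol alongside compound; series mostly up to about 70 µM; nearly all actives have a fitted effect of over 25% in size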)
Summary of the method: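 BG1Luc4E2, endogenous ER-alpha, 4xERE-luc; 5 d charcoal-stripped FBS, phenol red free; 24 h plating; cpd + 17beta-estradiol 21.5 h, 37 C/5% CO2; CellTiter-Fluor viability 30 min, then ONE-Glo luciferase 30 min RT.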

[8] = qHTS assay to identify small molecule antagonists of the estrogen receptor alpha (ER-alpha) signaling pathway using the BG1 cell line - cell viability counter screen (AID 743081);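 note: compound given together with 17beta-estradiol as the ER stimulus; series mostly up to about 70 µM; nearly all actives have a fitted effect of over 45% in size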
[9] = target: Aromatase (Homo sapiens) (UniProt P11511); assay: qHTS assay to identify aromatase inhibitors (AID 743083); note: series mostly up to about 70 µM; nearly all actives have a fitted effect of over 55% in size
[10] = qHTS assay to identify aromatase inhibitors - cell viability counter screen (AID 743084);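 note: cells stimulated with testosterone during compound exposure; nearly all actives have a fitted effect of over 55% in size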

Estrogen receptor (Homo sapiens), sequence (P03372 whole entry, looked up): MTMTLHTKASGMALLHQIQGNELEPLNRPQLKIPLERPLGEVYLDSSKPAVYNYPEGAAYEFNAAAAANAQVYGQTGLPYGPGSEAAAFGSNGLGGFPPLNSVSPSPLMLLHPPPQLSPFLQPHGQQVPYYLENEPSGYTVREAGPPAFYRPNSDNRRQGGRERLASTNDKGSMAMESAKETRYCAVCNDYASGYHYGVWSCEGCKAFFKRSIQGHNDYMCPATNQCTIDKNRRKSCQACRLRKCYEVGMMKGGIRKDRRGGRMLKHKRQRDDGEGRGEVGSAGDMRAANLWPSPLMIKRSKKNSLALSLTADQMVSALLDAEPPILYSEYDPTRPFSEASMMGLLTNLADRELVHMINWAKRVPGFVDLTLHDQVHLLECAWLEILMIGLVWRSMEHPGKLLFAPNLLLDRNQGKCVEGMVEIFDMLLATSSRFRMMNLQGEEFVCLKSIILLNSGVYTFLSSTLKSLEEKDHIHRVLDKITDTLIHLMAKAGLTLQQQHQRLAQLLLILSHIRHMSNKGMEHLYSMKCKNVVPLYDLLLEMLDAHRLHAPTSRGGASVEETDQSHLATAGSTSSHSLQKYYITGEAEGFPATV
Aromatase (Homo sapiens), sequence (P11511 whole entry, looked up): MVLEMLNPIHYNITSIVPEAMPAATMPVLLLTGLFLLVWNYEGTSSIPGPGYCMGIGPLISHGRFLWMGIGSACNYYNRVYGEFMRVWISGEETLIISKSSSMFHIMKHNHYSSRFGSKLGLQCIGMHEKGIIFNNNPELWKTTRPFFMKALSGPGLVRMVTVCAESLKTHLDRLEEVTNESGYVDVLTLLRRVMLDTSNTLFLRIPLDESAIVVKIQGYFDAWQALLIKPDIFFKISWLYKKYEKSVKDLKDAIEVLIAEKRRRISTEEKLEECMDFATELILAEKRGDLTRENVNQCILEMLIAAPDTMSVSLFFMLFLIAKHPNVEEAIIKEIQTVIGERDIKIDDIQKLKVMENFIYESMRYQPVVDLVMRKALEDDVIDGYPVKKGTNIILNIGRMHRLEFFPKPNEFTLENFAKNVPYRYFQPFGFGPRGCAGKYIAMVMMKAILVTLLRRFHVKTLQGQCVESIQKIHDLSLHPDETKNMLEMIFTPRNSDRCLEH

SMILES | Potency [1] | Potency [2] | outcome [3] | Potency [4] | Potency [5] | Potency [6] | Potency [7] | outcome [8] | Potency [9] | outcome [10]
C/C=C(\C)C=O | inactive | inactive | inactive | inactive | inactive | inactive | inactive | inactive | inactive | inactive
Cc1ccc(S(=O)(=O)NC(=O)NN2CC3CCCC3C2)cc1 (stereo not drawn) | inactive | inactive | inactive | inactive | inactive | inactive | inactive | inactive | inactive | inactive
CCCCCCCCCCCBr | inactive | inactive | inactive | inactive | inactive | inactive | inactive | inactive | inactive | inactive
CN(C)CCc1c[nH]c2ccc(CS(=O)(=O)N3CCCC3)cc12 | inactive | inactive | inactive | inactive | inactive | inactive | inactive | inactive | inactive | inactive
CCCCCCCOC(C)=O | inactive | inactive | inactive | inactive | inactive | 48.6 µM (active) | inactive | inactive | inactive | inactive
Cc1nc2ccc(Cl)cc2[nH]1 | inactive | inactive | inactive | inactive | inactive | inactive | inactive | inactive | inactive | inactive
CCCCS | inactive | inactive | inactive | inactive | inactive | inactive | inactive | inactive | inactive | inactive
O=C1c2ccccc2C(=O)N1CO | inactive | inactive | inactive | inactive | inactive | inactive | inactive | inactive | inactive | inactive
COc1cnc(NS(=O)(=O)c2ccc(N)cc2)nc1 | inactive | inactive | inactive | inactive | inactive | inactive | inactive | inactive | inactive | inactive
CC(=O)Nc1ccc(S(=O)(=O)Nc2cc(C)on2)cc1 | inactive | inactive | inactive | inactive | inactive | inactive | inactive | inactive | inactive | inactive
O=C(CCBr)N1CCN(C(=O)CCBr)CC1 | inactive | inactive | inactive | inactive | inactive | inactive | inactive | inactive | inactive | inactive
C[Si](C)(C)O[Si](O)(O)O | inactive | inactive | inactive | inactive | inactive | inactive | inactive | inactive | inactive | inactive
CC1=C(O)C(=O)CO1 | inactive | inactive | inactive | inactive | inactive | inactive | inactive | inactive | inactive | inactive
C[C@@H]1CC[C@@]2(OC1)O[C@H]1C[C@H]3[C@@H]4CC[C@H]5C[C@@H](O)CC[C@]5(C)[C@H]4CC(=O)[C@]3(C)[C@H]1[C@@H]2C | inactive | inactive | inactive | inactive | inactive | inactive | inactive | inactive | inactive | inactive
c1coc(Cn2cccc2)c1 | inactive | inactive | inactive | inactive | inactive | inactive | inactive | inactive | inactive | inactive
CN(C)CCC[C@@]1(c2ccc(F)cc2)OCc2cc(C#N)ccc21 | inactive | inactive | inactive | inactive | inactive | inactive | inactive | inactive | inactive | inactive
CCOC(=O)CC | inactive | inactive | inactive | inactive | inactive | inactive | inactive | inactive | inactive | inactive
CC(CC(=O)Cl)CC(C)(C)C (stereo not drawn) | inactive | inactive | inactive | inactive | inactive | inactive | inactive | inactive | inactive | inactive
CN(C)c1cc(NC(=O)CNC(C)(C)C)c(O)c2c1C[C@H]1C[C@H]3[C@H](N(C)C)C(=O)C(C(N)=O)=C(O)[C@@]3(O)C(=O)C1=C2O | inactive | inactive | inactive | inactive | inactive | inactive | inactive | inactive | inactive | inactive
C=CCn1cc[n+](C)c1 | inactive | inactive |  | inactive | inactive | inactive | inactive | inactive | inactive | inactive
CC(=O)c1ccc2ccc3ccccc3c2c1 | inactive | inactive | inactive | inactive | inactive | 8.58 µM (active) |  | inactive | inactive | inactive
Cc1ccccc1C#N | inactive | inactive |  | inactive | inactive | inactive | inactive | inactive | inactive | inactive
O=C(OOC(=O)c1ccccc1)c1ccccc1 | inactive | inactive |  | inactive | inactive | inactive | inactive | inactive | inactive | inactive
CC[C@@]1(c2ccccc2)NC(=O)N(C)C1=O | inactive | inactive |  | inactive | inactive | inactive | inactive | inactive | inactive | inactive
CC(CN1CC(=O)NC(=O)C1)N1CC(=O)NC(=O)C1 (stereo not drawn) | inactive | inactive | inactive | inactive | inactive | inactive |  | inactive | inactive | 
